Laboratory results taken from PubChem BioAssay (NCI).
This is part of a sample that, as a whole, favours compounds with a hit. Of some 83,000 tested, about 20% had one in any assay.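 Plates (96-well) were seeded with cells, treated with compound at one concentration, and incubated for 48 hours before percent growth was determined.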 Unmarked numbers belong to inactive results. Calls of active or inactive are those of the source. How the source made its calls: active means growth percent below 10; inactive means the rest.

Tests used:
Assay in all cases: NCI-60 one-dose screen, 48 h (100 = growth as untreated, 0 = no growth, -100 = all killed)
Details in all cases: 10 µM unless noted
SK-MEL-2 melanoma = system: SK-MEL-2 melanoma
EKVX NSCLC = system: EKVX NSCLC
SN12C renal = system: SN12C renal
UO-31 renal = system: UO-31 renal
TK-10 renal = system: TK-10 renal
ACHN renal = system: ACHN renal
CAKI-1 renal = system: CAKI-1 renal
A498 renal = system: A498 renal
CCRF-CEM leukemia = system: CCRF-CEM leukemia
MOLT-4 leukemia = system: MOLT-4 leukemia

SMILES | growth (SK-MEL-2 melanoma) | growth (EKVX NSCLC) | growth (SN12C renal) | growth (UO-31 renal) | growth (TK-10 renal) | growth (ACHN renal) | growth (CAKI-1 renal) | growth (A498 renal) | growth (CCRF-CEM leukemia) | growth (MOLT-4 leukemia)
Cn1c(=O)c2[nH]c(N/N=C/c3ccccc3Br)nc2n(C)c1=O | 120% | 128% | 104% | 92.4% | 82.8% | 105% | 93.4% | 92.9% | 104% | 98.3%
COc1ccc(C(=O)C2C(c3ccc(OC)cc3)CN(C)C23C(=O)Nc2ccccc23)cc1 (stereo not given) | 96.9% | 91% | 92.1% | 70.3% | 103% | 95.5% | 68.2% | 99.8% | 97.4% | 88.1%
COc1ccc(C2=Nc3c/c(=C\c4c(O)[nH]c5ccc(Cl)cc45)ccc3=N2)cc1 | 20.1% | 56.6% | 73.4% | 59% | 82.5% | 70.1% | 51.3% | 25.9% | 8.54% (active) | 19.9%
CSc1nnc(-c2cnn3c2NC(c2ccccc2)C3)n1-c1ccc(C(F)(F)F)cc1 (stereo not given) | 50.2% | 56% | 78.5% | 53.7% | 70.6% | 52.3% | 32% | 46.8% | 48% | 41.9%
N#Cc1c(-c2ccc(Cl)cc2)nc(NN=Cc2cccc(O)c2)nc1N1CCOCC1 | 91.5% | 66.6% | 78.3% | 35.7% | 79% | 60.9% | 60.5% | 75.1% | 36.2% | 39.8%
CCOC(=O)c1c(C)nc2c(c1N)CC(=O)N2Cc1cc(F)cc(Cl)c1 | 118% | 85.3% | 93.2% | 84.6% | 92.1% | 88.2% | 75.8% | 76.7% | 95.2% | 95.9%
COc1ccc(-c2nn(-c3ccccc3)cc2/C=C2/SC(=S)N(C)C2=O)cc1 | 108% | 74.4% | 34.2% | 16% | 27.7% | -0.446% (active) | 38.5% | 96.9% | 49.6% | 81.3%
Cc1ccc(Sc2oc(-c3ccc(C)cc3)nc2[P+](c2ccccc2)(c2ccccc2)c2ccccc2)cc1 | -36% (active) | 6.65% (active) | 3.64% (active) | -22.3% (active) | 22.7% | -6.75% (active) | -23.2% (active) | -40.5% (active) | -2.03% (active) | -25.9% (active)
CC1Cc2c(Cl)ncnc2N(C)c2ccc(F)cc21 (stereo not given) | 110% | 87.6% | 106% | 79.6% | 98.9% | 103% | 91% | 101% | 95.6% | 89.2%
CCn1c(=S)[nH]c2c(=O)n(C)c(=O)n(C)c21 | 103% | 95.1% | 101% | 93.9% | 108% | 97.6% | 102% | 113% | 102% | 98.2%
N=C(N)c1ccc(-c2ccc(-c3ccc(Cl)cc3)s2)nc1 | 103% | 59.1% | 52.5% | 44.6% | 103% | -75.9% (active) | -65% (active) | 84.5% | -45.8% (active) | -57.8% (active)
Cc1ccccc1/C=C1\CN(C(=O)OC(C)(C)C)C/C(=C\c2ccccc2C)C1=O | 86.4% | 55.6% | -6.85% (active) | 31.9% | 30.3% | -21.7% (active) | 28.8% | 84.8% | 2.95% (active) | 10.8%
CCO/C=N/C1=C(C#N)C(c2ccc(OC)cc2)c2sc3c(F)cccc3c2O1 (stereo not given) | 33.3% | 49.4% | 39.6% | 38.1% | 51.8% | 48.1% | 25.2% | 21.7% | 12.2% | 24.5%
O=C(COc1ccc(-c2nc3ccccc3[nH]2)cc1)N=Nc1c(O)[nH]c2ccc(Cl)cc12 | 107% | 95.7% | 83.9% | 93.9% | 88.2% | 97.6% | 93.9% | 89.8% | 27.6% | 22.9%
CCOC(=O)C#Cc1c(C(=O)OCC)nnn1[C@@H]1O[C@H](CO)[C@H]2OC3(CCCCC3)O[C@H]21 | 106% | 105% | 75.6% | 5.58% (active) | -3.79% (active) | -53% (active) | -99.7% (active) | 110% | 6.89% (active) | 22.3%
O=Nc1c(-c2c(O)[nH]c3ncccc23)[nH]c2ccccc12 | 14.7% | 35.5% | 72.8% | 10.6% | 40.3% | 22.6% | 12.4% | -11.7% (active) | 64.8% | 40.8%
COc1cc(OC)cc(C2=C3CC[C@@H]4[C@H](CC[C@]5(C)C(=O)CC[C@@H]45)C3=CC3C(O)c4cccnc4N4C(=O)COC234)c1 (stereo not given in full) | 108% | 101% | 101% | 86.2% | 96.5% | 102% | 86.6% | 91.6% | 104% | 96.2%
Cc1c(-c2nc3ccc(F)cc3c(=O)[nH]2)c2ccccc2n1C | 45.6% | 57.5% | 38.8% | 53.7% | 83.5% | 36% | 40.8% | -12.8% (active) | 15.6% | 23%
C=CCc1c2c(c(OC)c3ccoc13)C(=O)/C(=C/c1ccccc1OC)O2 | 58.4% | 60.6% | 62.1% | 65.7% | 52.9% | 59.3% | 38.4% | 46.2% | 37.5% | 45.8%
C=C(C)[C@@H]1CC[C@]2(C)[C@H](CC=C3[C@@H]4[C@H](C)[C@@H](C)CC[C@]4(CO)CC[C@]32C)[C@@]1(C)CCCN | -24.7% (active) | 74.1% | -4.38% (active) | 34.1% | -68.3% (active) | 63.4% | 22.4% | 72.5% | 0.722% (active) | -10.6% (active)
CC1=Nc2cnc(Nc3ccc(OCCN4CCCCC4)cc3)nc2Nc2ccccc21 | 50.2% | 78.3% | 49.2% | 11% | 64.2% | 27.1% | 17.2% | -9.49% (active) | 70.2% | 25.4%
COCCn1c(-c2csc(-c3cn(C)c4ccc(OC)cc34)n2)cc2cccnc21 | 54% | 58.5% | 80.2% | 54.9% | 43.6% | 70.9% | 74.8% | 60.8% | 41.3% | 54.4%
COc1cc2c(c(OC)c1OC)-c1ccc(OC)c(=O)cc1[C@@H](NC(=O)CCl)CC2 | 41.1% | 74.3% | 19.3% | 32.8% | 34.1% | 25.4% | 30.1% | -4.98% (active) | 15.3% | 20.9%
CC(C)CCC[C@@H](C)[C@H]1CC[C@H]2[C@@H]3CC=C4C[C@@H](C(C(=O)O)C(=O)O)CC[C@]4(C)[C@H]3CC[C@]12C | -58.5% (active) | -32.4% (active) | -12.2% (active) | -53.4% (active) | -52% (active) | -17.7% (active) | -51% (active) | -84.4% (active) | -24.3% (active) | -56.2% (active)
Nc1c(C(=O)Nc2ccncc2)sc2nc3c(cc12)CCCCCC3 | 94.2% | 89.2% | 86.4% | 78.4% | 90.2% | 108% | 98% | 54.8% | 68.1% | 70.3%
COc1cccc(/C=C/C(=O)c2cc3c(N)c(C(=O)Nc4ccccc4)sc3nc2C)c1 | 25.6% | 75.8% | 8.27% (active) | 11.8% | 40.1% | 33.5% | 15.4% | 58.8% | 7.86% (active) | 20.8%
O=C1/C(=C/c2ccc(-c3ccc(Br)cc3)o2)SC(=S)N1CCc1ccc(O)cc1 | 2.89% (active) | 77.2% | 69.6% | 39.9% | 87% | 83.9% | 39.1% | 64.7% | 21.7% | 33.6%
